DAX1 inh-1 – inhibitors of DAX1 repression of SF-1 activated StAR promoter | HEK293T StAR-luciferase reporter, SF-1/DAX-1 repression relief | inhibition, % at 6.8 µM | 370,000 compounds, 1.1% hits | AID 652010;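 active = inhibition above the mean over all tested compounds plus 3 SD, cut at about 3.6% in these data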;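 also: higher inhibition means more luminescence from relief of DAX-1 repression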
AHR act – activates the human aryl hydrocarbon receptor; P35869; AHR-responsive luciferase reporter cells, luminescence; activation, % at 5 µM; 320,000 compounds, 2.5% hits; AID 2796; in the data active = activation above about 47%
hgDAF12 agonist – activates the H. glycines DAF-12 receptor ligand-binding domain; 370,000 compounds, 1.8% hits; activation, % at 6.8 µM; HEK293 GAL4-hgDAF12 UAS-luciferase reporter, agonist luminescence; normalized to butyrate control;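 active = activation above a cutoff set at the mean of all screened compounds plus 3 SD, cut at about 10% in these data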
ssDAF12 agonist – activates DAF-12 receptor from parasite S. stercoralis | HEK293 ssDAF-12/GRIP1 lit1-tk-luc reporter, luminescence; % of 3 µM dafachronic acid response | activation, % at 6.8 µM | 370,000 compounds, 1% hits;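 active = activation above the mean over all tested compounds plus 3 SD, cut at about 0.9% in these data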
hcDAF-12 act – activates DAF-12 receptor from parasite H. contortus; AID 652067; activation, % at 6.8 µM; HEK293 hcDAF-12 lit1-tk-luc reporter, luminescence; 0% DMSO, 100% Δ7-dafachronic acid; 370,000 compounds, 1.4% hits;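 active = activation above the mean of all tested compounds plus 3 SD, cut at about 5.5% in these data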
DAX1 inh-2 – inhibitors of human orphan nuclear receptor DAX1 (NR0B1). HEK293 Gal4-DAX1 luciferase reporter, luminescence. inhibition, % at 6.75 µM. 340,000 compounds, 0.99% hits;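 active = inhibition above the mean over all tested compounds plus 3 SD, cut at about 4.2% in these data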;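 also: inhibition shows as a rise in luminescence from relieved DAX1 repression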
Target sequence (P51843 207-470 limits assumed): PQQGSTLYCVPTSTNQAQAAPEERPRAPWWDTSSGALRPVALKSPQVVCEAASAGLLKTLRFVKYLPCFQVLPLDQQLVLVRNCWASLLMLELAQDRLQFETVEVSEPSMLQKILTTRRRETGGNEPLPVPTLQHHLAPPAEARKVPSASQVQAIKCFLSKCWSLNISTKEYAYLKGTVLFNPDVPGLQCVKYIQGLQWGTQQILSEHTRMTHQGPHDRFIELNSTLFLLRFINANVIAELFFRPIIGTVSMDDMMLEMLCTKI
Hits are given with their value; n = inactive; x = no result given. A selection: hits, their analogues and other compounds. The true share with any hit is near 5.7%.

SMILES	DAX1 inh-1	AHR act	hgDAF12 agonist	ssDAF12 agonist	hcDAF-12 act	DAX1 inh-2
O=C(NNC(=O)c1ccc([N+](=O)[O-])cc1Cl)c1ccncc1	n	n	n	1.0	n	n
CC(=O)c1ccc(NC(=O)C(C)Sc2ccccn2)cc1 (centres undefined)	n	n	n	n	n	n
O=C(Nc1ccc([N+](=O)[O-])cc1)N1CCCCCC1	4.1	n	n	n	n	n
Cc1cc([N+](=O)[O-])nn1CCCC(=O)NC1CCCCC1	n	n	n	n	n	8.3
Cc1ccccc1S(=O)(=O)NC(=O)C1(C)CCN1C(=O)C1(c2ccccc2)CC1 (centres undefined)	n	x	n	n	n	x
Cc1ccc(C(=O)COC(=O)c2ccco2)cc1C	n	n	n	1.0	n	n
O=C(CSC1=NS(=O)(=O)c2cc(Cl)ccc2N1)Nc1cccc(F)c1	n	n	n	n	n	n
COc1ccc(OCCOc2ccccc2[N+](=O)[O-])cc1	n	n	n	1.2	n	n
N/C(=N\N=C\c1ccc(Br)o1)c1nonc1N	n	n	13.0	n	n	6.1
Cc1ccc2sc(-c3ccc(NC(=O)c4cc(-n5cnnc5)ccc4Cl)cc3)nc2c1	n	n	11.3	n	n	n
N/C(=N\OC(=O)c1cccs1)c1cccnc1	n	n	n	n	n	n
O=C(Nc1ccc2ccccc2c1)OC1CCS(=O)(=O)C1 (centres undefined)	n	x	n	2.1	n	x
CN1CCN(c2ccc(NC(=O)CSc3ccccc3)cc2F)CC1	n	n	11	n	n	5.3
O=C(c1cn(-c2ccccc2)nc1-c1cccc(Br)c1)N1CCOCC1	n	n	n	n	n	n
N#CC(C(=O)Nc1ccccc1)=C1Nc2ccccc2N1	n	78	n	n	n	n
O=C(Cc1ccccc1[N+](=O)[O-])NNC(=O)Nc1ccc2c(c1)OCO2	n	n	n	n	n	n
NC(=O)c1oc2ccccc2c1NC(=O)c1ccco1	n	47.2	n	n	n	n
COC(=O)Cc1ccc(NC(=S)NCCSc2ccc(Cl)cc2)cc1	n	n	n	n	n	n
O=C1C2C3CCC(CC3)C2C(=O)N1c1ccccc1 (centres undefined)	n	n	n	n	n	n
CCc1ccc(Nc2ncccc2C#N)cc1	n	52.1	n	n	n	n
O=C1CCCC2=C1C1(CCCCC1)N=C(Nc1nc3ccccc3o1)N2	n	n	n	n	n	n
O=C(O)c1cccc(CN2C(=O)SC(Nc3cccc4ccccc34)C2=O)c1 (centres undefined)	n	n	n	n	n	n
O=C(O)Cn1c(SCc2ccccc2)nc2ccccc21	n	n	n	n	n	n
COc1cc(C(=O)OCC(=O)N2CCCCC2C)ccc1OCc1c(C)noc1C (centres undefined)	n	n	n	n	n	4.7
O=C(NC1CCS(=O)(=O)C1)/C(=C/c1ccc(Cl)cc1)NC(=O)c1ccccc1 (centres undefined)	n	n	n	n	n	4.8
SMILES	DAX1 inh-1	AHR act	hgDAF12 agonist	ssDAF12 agonist	hcDAF-12 act	DAX1 inh-2
CCOc1ccccc1N1CCN(CC(=O)Nc2cc(C)on2)CC1	n	n	n	n	n	n
O=C(Nc1ccccc1)c1cc(-c2ccccc2Cl)no1	n	n	n	n	n	4.3
C(=N\n1cnnc1)/c1cccs1	n	n	n	n	n	n
COc1ccc2cc3c(N)nn(C(=O)c4ccc(F)cc4)c3nc2c1	n	n	12	n	n	n
CCN(CC)CCn1c2c(c(SCC(=O)Nc3nccs3)nc1=O)CCCC2	n	n	n	n	n	n
Cc1cc(NC(=O)c2ccc(Br)cc2)nc(C)n1	n	n	n	n	n	n
CCc1ccc(C(O)c2ncc(-c3ccc4ccccc4c3)[nH]2)cc1 (centres undefined)	n	x	n	n	n	x
Cc1ccnc(NC(=O)c2ccc3c(c2)C(=O)N(CC(C)C)C3=O)c1	3.7	n	n	n	n	n
Cc1ccc(C(=O)c2sc3nc4c(cc3c2N)CCC4)cc1	n	n	n	n	n	n
Cc1ccc(-c2ccc(/C=C3\SC(N4CCOCC4)=NC3=O)o2)cc1	n	54.4	n	n	n	n
Cc1ccc(C(=O)n2nc(-c3ccccc3)nc2NCc2ccco2)cc1	n	n	n	n	n	n
CCCOCC(O)CCc1n[nH]c(=S)n1-c1ccccc1 (centres undefined)	n	n	n	n	n	n
COc1ccc(NC(=O)C(=O)NCCN2CCN(C(=O)c3ccc(C)cc3)CC2)cc1	n	n	n	1.2	n	n
Cn1c(=O)c2c(ncn2CC(=O)N/N=C/C=C/c2ccccc2[N+](=O)[O-])n(C)c1=O	x	60.8	x	x	x	x
CCOC(=O)c1cn2nc(Oc3ccc(NC(C)=O)cc3)ccc2n1	n	n	n	n	n	4.9
Cc1[nH]c2ccccc2c1N=Nc1ccccc1C(=O)O	n	75	n	n	n	n
CCC(C(=O)NC(C)(C)C)N(Cc1ccco1)C(=O)CNS(=O)(=O)c1ccc(OC)cc1 (centres undefined)	n	n	n	n	n	n
CN(C)/N=C/C=C1\CCC/C(=C/c2cccs2)C1=O	n	n	12	n	n	4.4
Cc1c(C(=O)O)sc2nc(/C=C/c3cccc(O)c3)[nH]c(=O)c12	n	n	n	n	n	n
CC1(C)CC(=O)C([N+](=O)[O-])=C(NCCCC(=O)O)C1	n	n	n	n	n	4.5
Nc1c(C(=O)Nc2ccc3c(c2)OCCO3)nnn1Cc1ccc(F)cc1	4.2	n	n	n	n	n
CCCCCCN(C(=O)CCCCCN1C(=O)NC(c2ccc(C3CCCCC3)cc2)C(C(=O)OCc2ccccc2)=C1C)C(C(=O)NCCCC)c1ccc(OCC(=O)OC)c(C(=O)OC)c1 (centres undefined)	n	x	n	n	n	x
Clc1cccc(Cc2c(-c3ccco3)nc3c4ccccc4ccn23)c1	n	x	n	n	n	x
Cc1ccc2nc(-c3ccc(NS(=O)(=O)c4ccccc4)cc3)sc2c1	n	n	n	n	n	n
Cc1ccc(-c2cc3nc(-c4ccc(Br)cc4)cc(N)n3n2)cc1	n	n	n	n	n	n
SMILES	DAX1 inh-1	AHR act	hgDAF12 agonist	ssDAF12 agonist	hcDAF-12 act	DAX1 inh-2
COc1ccc(Nc2ncnc3ccc(C)cc23)cc1	n	55.2	n	n	n	n
CC(=O)NC12CC3CC(C1)CC(C(=O)NCc1ccc(C)cc1)(C3)C2	n	n	n	n	n	n
CC(=O)N(CCCN(C)C)CCC(C)CCC=C(C)C (centres undefined)	n	n	n	1.1	n	n
CCOC(=O)c1sc(NC(=O)CSc2nncn2C)nc1C	n	n	n	n	n	5.2
Clc1ccc(-c2nc(-c3ccncc3)no2)c(Cl)c1	n	n	n	n	n	4.9
CCc1nnc(NC(=O)c2sc3nc4c(cc3c2N)CCCCCC4)s1	n	50	n	n	n	n
O=C(O)c1nccnc1C(=O)NCCc1c[nH]c2ccccc12	n	n	n	n	5.6	n
